Screening results deposited in PubChem by National Center for Advancing Translational Sciences (NCATS).
Sampled rows, rich in hits. Any-hit rate of the full collection: about 17%.
HT1080 IDH1KD tx: kills HT-1080 cells with IDH1 knockdown. HT-1080 IDH1 knockdown viability, ATP luminescence, 48 h. Potency, µM (top dose mostly 46.1 µM), without a hit: at the top dose activity, negative = toxicity, usual class: cytotoxic. 2% of 360,000 active. AID 686971;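 further: 0% = DMSO wells and -100% = cell-free medium wells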
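Using the IDH1-knockdown HT-1080 line run in the same batch and compound series as the NT line, viability after 48 h at 37 °C was determined by CellTiter-Glo luminescence and expressed as % activity.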
TGFb inhibitor: blocks TGF-b signaling; HepG2 CAGA-GFP TGF-b/SMAD3 reporter, GFP fluorescence, 18 h; TGF-beta stimulated, 500 pg/mL final; Potency, µM (titrated, usually from 46.1 µM), without a hit: at the highest dose activity, negative = inhibition, most hits filed as inhibitors; 1.2% of 410,000 active; further: on the % scale 0 is the no-effect control and ±100 the full control effect; nearly all actives have a fitted effect of over 65% in size
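Cell-based qHTS in HEPG2 carrying a CAGA-GFP Smad reporter; compounds added before 500 pg/mL final TGF-beta, 18 h incubation at 37 degrees C, GFP fluorescence quantified per cell by imaging cytometry.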
TDP1 cell CPT: DT40-hTDP1 cell growth loss with CPT. 12% of 420,000 active. AID 686979. chicken DT40 Tdp1-/-;hTDP1 cells + 20 nM CPT, ATP luminescence, 48 h. Potency, µM (titrated, usually from 46.2 µM), for the others: at the top dose activity change, negative = growth inhibition, hits mostly inhibitors; further: on the % scale 0 is the no-effect control and ±100 the full control effect; nearly all actives have a fitted effect of over 55% in size
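Cell growth measured by CellTiter-Glo luminescence after a minimum 48 h, 37 C compound exposure with 20 nM CPT in Tdp1-knockout DT40 cells stably expressing hTDP1, seeded 400/well; qHTS titration format.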
DT40 TDP1 no CPT: qHTS for Inhibitors of human tyrosyl-DNA phosphodiesterase 1 (TDP1): qHTS in cells in absence of CPT; DT40 Tdp1-/- hTDP1 cells, no CPT, ATP luminescence, 48 h; Potency, µM (titrated, usually from 46.2 µM), for the others: at the highest dose activity change, negative = growth inhibition, most hits filed as inhibitors; 15% of 420,000 active; further: on the % scale 0 is the no-effect control and ±100 the full control effect; nearly all actives have a fitted effect of over 55% in size
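Seeded 400 DT40-hTDP1 cells/well (vehicle DMSO, no 20 nM CPT); pinned compounds; ≥48 hr at 37 °C; CellTiter-Glo luminescence as viability measure.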
HT1080NT lethal: kills 2HG-producing HT-1080-NT fibrosarcoma cells | HT-1080-NT fibrosarcoma viability, CellTiter-Glo ATP luminescence, 48 h | Potency, µM (top dose mostly 46.1 µM), inactives show top-dose activity, negative = less viability, usual class: cytotoxic | 1.6% of 360,000 active;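 further: NT is the 2HG producing partner of a matched IDH1 knockdown line; 0% = DMSO-treated cells and -100% = media-only wells without cells; nearly all actives have a fitted effect of over 55% in size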
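Fibrosarcoma NT cells, 750 per well in 5% FBS RPMI, were exposed to compound for 48 hours. Viability: CellTiter-Glo luminescence.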
HepG2 viability: counter-screen for TGF-b inhibitors: cytotoxicity in HepG2 cells; HepG2 CAGA-GFP viability, ATP luminescence, 18 h; 0.76% of 410,000 active; Potency, µM (titrated, usually from 46.1 µM), for the others: top-dose activity change, negative = cytotoxicity, most hits filed as cytotoxic
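CellTiter-Glo luminescence gave cytotoxicity after 18 hours at 37 degrees C. The cells were HepG2 CAGA-GFP in 1% FBS DMEM, stimulated with 500 pg/mL TGF-beta after compound addition. %Activity was normalised to no-cell wells (complete cell-killing) and DMSO (no toxicity), and curves were fitted and classified.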
* marks the source's active call; other numbers are inactive results; ? = inconclusive; . = not tested or not shown; ! = a repeat was not active; [ ] = remark or other dose. The call rests on the fitted dose curve; in most records, active means well fitted curve in the direction sought with a large enough effect; inconclusive means small, poorly fitted or top-dose-only effect, or another doubt; inactive means no such curve, though single readings can be large; an effect the other way counts as inactive or inconclusive. Potency means the concentration at half of the fitted maximal effect.

SMILES | HT1080 IDH1KD tx | TGFb inhibitor | TDP1 cell CPT | DT40 TDP1 no CPT | HT1080NT lethal | HepG2 viability
O=C1NCN(c2ccccc2)C12CCN(C(c1cccc3ccccc13)c1nnnn1C1CCCC1)CC2 (configuration not stated) | ? | ? | ? | 16.4µM* | ? | -14.5%
Cc1ccc2c(c1)C1CN(C)CCC1N2C(=O)COc1ccc(N(C)C(=O)C(C)(C)C)cc1 (configuration not stated) | -0.4% | -1.1% | ? | 18.4µM* | -2.9% | 2.2%
CN(C)c1ccc(C=C2C(=O)NC(=O)NC2=O)cc1 | 6.2% | -4.8% | -16.0% | -6.1% | 16.8% | -5.2%
C[C@@H](Cc1ccccc1)N(C)C | . | . | -15.5% | -17.0% | . | .
CCCC1=Nc2cc(C(=O)NCCCN(CC)CC)ccc2Sc2ccccc21 | . | ? | ? | 29.1µM* | . | -79.9%
CC(C)(C#N)O[C@H]1OC(CO)C(O)C(O)C1O (some centres not stated) | . | . | -1.3% | 1.4% | . | .
CCCC1=Nc2cc(C(=O)NCCc3ccc(OCC)cc3)ccc2Sc2ccccc21 | . | -8.3% | ? | 20.6µM* | . | -11.8%
C=CCC1(Cc2ccsc2)C(=O)NC(=O)NC1=O | -3.2% | -40.2% | -14.8% | -10.3% | 3.0% | -6.5%
CCOC(=O)[C@]12Cc3ccc(C)cc3[C@H]1N(C1CCCCC1)C(=O)c1ccccc12 | 5.8µM* | . | 2.59µM* | 2.31µM* | 8.2µM* | .
CCOCCCNC(=O)c1c[nH]c2ccc(S(=O)(=O)N(C)c3ccc(Cl)cc3F)cc2c1=O | . | -12.2% | 23.1µM* | 16.4µM* | . | -24.3%
C/C(=N\N1CCCCCC1)c1c(O)n(-c2ccc(C)cc2)c(=O)[nH]c1=O | -3.8% | -16.5% | 0.9% | -25.2% | 5.1% | -43.5%
C[C@@H]1[C@H]2Cc3ccc(O)cc3[C@]1(C)CCN2C | . | . | -0.7%[166 µM] | -10.7%[166 µM] | . | .
Brc1ccc(-[n+]2c(-c3ccccc3)cc(-c3ccccc3)cc2-c2ccccc2)cc1 | 13µM* | ? | 10.3µM* | 2.59µM* | 16.4µM* | -38.8%
COC(=O)C1=C(c2cc3ccccc3o2)C[C@@H]2CC[C@H]1N2C(=O)N1CCOCC1 | ? | ? | 3.66µM* | . | 23.1µM* | -0.2%
COc1ccc(-n2nnnc2C(c2cccs2)N2CCC3(CC2)C(=O)NCN3c2ccccc2)cc1 (configuration not stated) | ? | ? | ? | 16.4µM* | ? | 15.1%
CNCC(O)c1cccc(OC(=O)c2ccccc2C)c1 (configuration not stated) | -19.2% | 16.1% | -15.4% | -24.7% | -22.6% | -11.7%
O=C(CN1CCN(C(=O)COc2cccc(F)c2)CC1)Nc1ccc(Cl)c(C(F)(F)F)c1 | -1.8% | -21.3% | 20.6µM* | 5.17µM* | -5.6% | -22.3%
Nc1ccc(N)cc1 | . | . | -22.5% | -17.3% | . | .
O=S(=O)(c1ccc(Cl)cc1)N1CCC(n2cnc3cc(C(F)(F)F)ccc32)CC1 | 12.9% | 0.0% | ? | ? | 2.9% | -16.9%
Cc1cc(C)[n+](Cc2ccccc2)cc1C(N)=O | 0.5% | -7.0% | 16.4% | 5.6% | ? | -22.4%
O=C(Nc1ccc(Cl)c(C(F)(F)F)c1)NC1CC2CCCC(C1)N2Cc1ccccc1 (configuration not stated) | ? | 20µM* | 18.4µM* | 13µM* | 18.4µM* | -114.9%
COc1ccc(S(=O)(=O)Nc2cc([N+](=O)[O-])ccc2OC)cc1 | 16.4µM* | -24.7% | ? | 20.6µM* | 13µM* | 3.4%
CC(=O)OC1CCC2(C)C3CCC4(C)C(OC(C)=O)CCC4C3C(C)C2(O)C1 (configuration not stated) | 10.7% | 29.4% | ? | 14.6µM* | 15.3% | -1.4%
CCOC(=O)C1C(=O)N(C)C2(C)CC1c1cc(OC)ccc1O2 (configuration not stated) | -1.0% | 13.1% | 10.2% | -9.6% | -1.3% | -4.8%
C=Cc1ccc(Cn2c(C)c(CNCCc3cc(OC)ccc3OC)c(C(=O)O)c2C)cc1 | . | 0.4% | ? | 13µM* | . | -20.0%
SMILES | HT1080 IDH1KD tx | TGFb inhibitor | TDP1 cell CPT | DT40 TDP1 no CPT | HT1080NT lethal | HepG2 viability
CCN(CC)CCO[C@H]1CC[C@@]2(C)C(=CC[C@@H]3[C@@H]2CC[C@]2(C)C(=O)CC[C@@H]32)C1 | . | . | 23.7µM* | 2.66µM* | . | .
CCOC(=O)[C@]12Cc3ccccc3[C@H]1N(C(C)C)C(=O)c1ccccc12 | 20.6µM* | . | ? | 23.1µM* | ? | .
Cc1nnc(NC(=O)c2cccn(Cc3ccc(Cl)cc3)c2=O)s1 | . | 11.1% | 2.0% | -16.5% | . | 7.2%
CS(=O)(=O)c1ccc(C2=C(CNC(=O)c3ccncc3)[C@H]3CC[C@@H](C2)N3Cc2ccco2)cc1 | 0.4% | -2.9% | 3.2% | -2.6% | -0.9% | -10.5%
CCCCCCC(C)(C)c1ccc([C@@H]2C[C@H](O)CC[C@H]2CCCO)c(O)c1 | 4.61µM* | 12.6µM* | 20.6µM*! | 18.4µM* | 2.59µM* | 10µM*!
CCOC(=O)[C@]12Cc3ccc(C)cc3[C@H]1N(C1CCCCC1)C(=O)c1cc(OC)ccc12 | 3.26µM* | . | 2.91µM* | 2.91µM* | 4.11µM* | .
CCC(=O)OC1(c2ccccc2)CCN(C)CC1 | . | . | -10.7%[92.5 µM] | -4.8%[92.5 µM] | . | .
COc1ccc2nc(NC(=O)c3nc(S(=O)(=O)Cc4cccc(C)c4)ncc3Cl)sc2c1 | . | ? | 1.64µM* | 2.06µM* | . | -96.7%
O=C(Nc1ccccc1)c1cc(C2CCCN(C(=O)C3CC3)C2)on1 (configuration not stated) | 0.0% | 0.8% | ? | ? | -45.4% | 8.91µM*
